From PubChem
Shown is part of a subset that was picked to be rich in hits.
IDE exosite FP = insulin-degrading enzyme (human) exo-site inhibition; P14735; purified IDE, FL-6b probe fluorescence polarization; hits give low values; z-score at 20 µM; actives 6.3% (n = 17,000);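 active = z-score of -3 or lower, meaning strong loss of probe binding signal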;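 also: His-tagged human IDE residues 42-1019 made in E. coli with 30 nM FL-6b probe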
Target sequence (P14735 42-1019 limits assumed): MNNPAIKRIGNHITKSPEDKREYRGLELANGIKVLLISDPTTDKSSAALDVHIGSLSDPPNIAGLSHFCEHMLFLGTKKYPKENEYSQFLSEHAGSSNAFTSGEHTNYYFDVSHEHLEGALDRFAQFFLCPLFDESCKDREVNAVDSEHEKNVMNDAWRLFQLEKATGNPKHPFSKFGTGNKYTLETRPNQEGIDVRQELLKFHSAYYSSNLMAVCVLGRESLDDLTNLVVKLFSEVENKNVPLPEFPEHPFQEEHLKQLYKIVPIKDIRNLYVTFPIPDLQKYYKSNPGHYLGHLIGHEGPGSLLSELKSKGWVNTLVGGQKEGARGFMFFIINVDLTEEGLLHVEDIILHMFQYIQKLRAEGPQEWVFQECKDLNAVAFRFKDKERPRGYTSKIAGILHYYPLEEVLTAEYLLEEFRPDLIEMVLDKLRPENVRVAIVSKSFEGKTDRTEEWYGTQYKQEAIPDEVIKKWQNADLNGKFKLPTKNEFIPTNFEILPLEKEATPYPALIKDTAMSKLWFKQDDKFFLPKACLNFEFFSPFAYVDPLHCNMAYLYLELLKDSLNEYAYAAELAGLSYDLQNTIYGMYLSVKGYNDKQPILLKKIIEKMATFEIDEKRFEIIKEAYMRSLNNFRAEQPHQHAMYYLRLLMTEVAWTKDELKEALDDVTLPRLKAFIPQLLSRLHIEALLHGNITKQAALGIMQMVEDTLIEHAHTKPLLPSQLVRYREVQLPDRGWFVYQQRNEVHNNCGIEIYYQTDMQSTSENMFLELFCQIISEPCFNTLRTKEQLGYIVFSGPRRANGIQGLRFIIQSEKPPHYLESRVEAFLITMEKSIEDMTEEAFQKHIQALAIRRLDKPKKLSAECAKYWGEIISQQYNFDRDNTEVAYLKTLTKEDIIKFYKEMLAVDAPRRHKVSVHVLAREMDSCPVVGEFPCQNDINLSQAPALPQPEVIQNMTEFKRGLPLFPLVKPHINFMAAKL
A number is an active result.

How did COc1cccc(-c2ccc([C@H]3[C@H](CO)N4CCCCN(Cc5cncnc5)C[C@@H]34)cc2)c1 do in these assays?
IDE exosite FP: -3.01

How did O=C(NC[C@H]1N[C@H](CO)[C@@H]1c1ccc(-c2cncnc2)cc1)C1CCCCC1 do in these assays?
IDE exosite FP: inactive

What do the screens show for `C/C=C/c1ccc([C@H]2[C@@H](CO)N3C(=O)CN(C(=O)Cc4cccnc4)C[C@@H]23)cc1`?
IDE exosite FP: inactive

What do the screens show for `Cc1ccccc1-c1ccc([C@@H]2[C@H]3CN(C(=O)c4cccnc4)CCCCN3[C@H]2CO)cc1`?
IDE exosite FP: -7.33

What do the screens show for `CS(=O)(=O)N1CC(=O)N2[C@H](CO)[C@@H](c3ccc(C#CCc4ccccc4)cc3)[C@@H]2C1`?
IDE exosite FP: inactive

Results for O=C(C[C@H]1CC[C@H]2NC[C@@H](O)COC[C@@H]2O1)NCc1ccc2c(c1)OCO2 ?
IDE exosite FP: inactive

What do the screens show for `CCCNC(=O)N1[C@H](CO)[C@H](c2ccccc2-c2ccc(F)cc2)[C@@H]1C#N`?
IDE exosite FP: inactive

Results for CO[C@@H](CN(C)C(=O)C1CCOCC1)[C@H](C)CN([C@H](C)CO)S(=O)(=O)c1ccccc1 ?
IDE exosite FP: inactive

What do the screens show for `NCC[C@@H]1CC[C@@H](NC(=O)NC2CCCCC2)[C@@H](CO)O1`?
IDE exosite FP: inactive

What do the screens show for `CN1CCCCN2[C@@H](CO)[C@H](c3ccc(-c4cccnc4)cc3)[C@@H]2C1`?
IDE exosite FP: inactive

Results for CC(=O)N1CCCCN2[C@H](CO)[C@H](c3ccc(C#Cc4ccccc4F)cc3)[C@H]2C1 ?
IDE exosite FP: -7.26

How did O=C(c1cnccn1)N1CC(=O)N2[C@H](CO)[C@@H](c3ccc(-c4ccc(F)cc4)cc3)[C@@H]2C1 do in these assays?
IDE exosite FP: inactive

What do the screens show for `COc1ccc(-c2ccc([C@@H]3[C@H]4CNCC(=O)N4[C@H]3CO)cc2)cc1`?
IDE exosite FP: inactive

How did C[C@H](NC(=O)[C@@H]1[C@@H](CO)[C@@H]2Cn3c(cccc3=O)[C@@H]2N1CCC(F)(F)F)c1ccccc1 do in these assays?
IDE exosite FP: inactive

How did O=C(C[C@H]1CC[C@H]2[C@@H](COC[C@@H](O)CN2C(=O)c2cccnc2)O1)NCC1CC1 do in these assays?
IDE exosite FP: inactive

Results for COc1ccccc1NC(=O)N1CCCCN2[C@H](CO)[C@@H](c3ccc(C#Cc4ccccc4)cc3)[C@H]2C1 ?
IDE exosite FP: inactive

What do the screens show for `CS(=O)(=O)N1CC(=O)N2[C@H](C1)[C@H](c1ccc(C#Cc3ccccc3)cc1)[C@@H]2CO`?
IDE exosite FP: -5.3

How did CO[C@@H](CN(C)CC1CCOCC1)[C@@H](C)CN(C(=O)Nc1ccc(F)cc1)[C@@H](C)CO do in these assays?
IDE exosite FP: inactive

What do the screens show for `O=C(Nc1ccccc1F)N1CCCCN2[C@H](CO)[C@@H](c3ccc(/C=C/c4ccccc4)cc3)[C@H]2C1`?
IDE exosite FP: inactive

What do the screens show for `CC(C)[C@H]1C(=O)N[C@@H](c2cccc(Cl)c2)CC=CC[C@H](C)Oc2ccccc2C(=O)N1C` (mixture of isomers)?
IDE exosite FP: inactive

What do the screens show for `C[C@H]1CCCCO[C@@H](CN(C)C(=O)CCCN(C)C)[C@@H](C)CN([C@@H](C)CO)C(=O)c2cc(NS(=O)(=O)c3ccc(Cl)cc3)ccc2O1`?
IDE exosite FP: inactive

Results for COc1ccccc1NC(=O)N1CCCCN2[C@@H](CO)[C@H](c3ccc(C#Cc4ccccc4)cc3)[C@@H]2C1 ?
IDE exosite FP: inactive

What do the screens show for `COc1ccc(C#Cc2ccc([C@@H]3[C@H](CO)N4CCCCN(C(=O)Nc5ccccc5)C[C@@H]34)cc2)cc1`?
IDE exosite FP: inactive

Results for O=C(NC1CCCC1)N1CCCCN2[C@H](CO)[C@@H](c3ccc(-c4cccnc4)cc3)[C@@H]2C1 ?
IDE exosite FP: inactive

How did O=C(O)C[C@H]1C[C@H]2c3cc(NC(=O)Cc4ccncc4)ccc3O[C@H]2[C@H](CO)O1 do in these assays?
IDE exosite FP: inactive

How did CC(C)NC(=O)N1CCCCN2[C@H](CO)[C@H](c3ccc(C4=CCCC4)cc3)[C@@H]2C1 do in these assays?
IDE exosite FP: inactive

How did COc1cccc(NC(=O)N2CC(=O)N3[C@@H](CO)[C@@H](c4ccc(Br)cc4)[C@@H]3C2)c1 do in these assays?
IDE exosite FP: inactive

How did COc1ccccc1NC(=O)N1CCCCN2[C@H](CO)[C@H](c3ccc(C#Cc4ccccc4)cc3)[C@@H]2C1 do in these assays?
IDE exosite FP: inactive

How did C[C@H]1CN([C@@H](C)CO)C(=O)c2cccc(NC(=O)c3ccncc3)c2O[C@@H]1CN(C)Cc1ccc2c(c1)OCO2 do in these assays?
IDE exosite FP: inactive

How did C[C@@H]1CN([C@H](C)CO)C(=O)c2ccccc2-c2ccccc2CO[C@H]1CN(C)C(=O)NC1CCCCC1 do in these assays?
IDE exosite FP: inactive

Results for Cc1ccccc1-c1ccc([C@@H]2[C@@H](CO)N3CCCCN(C(=O)CN4CCOCC4)C[C@@H]23)cc1 ?
IDE exosite FP: -8

How did O=S(=O)(Cc1ccccc1)N1[C@H](CO)[C@@H](c2ccccc2)C12CN(CCC(F)(F)F)C2 do in these assays?
IDE exosite FP: inactive
